This is an account of results in PubChem BioAssay (Tox21).

A short description of assay [1]: qHTS assay to identify small molecule antagonists of the androgen receptor (AR) signaling pathway using the MDA cell line in the presence of 0.5 nM R1881 - cell viability counter screen (AID 1259242). Further: nearly all actives have a fitted effect of over 45% in size. A digest of the protocol:
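Viability of MDA-kb2 cells was multiplexed with the luciferase AR readout; after 16 hr with compounds and R1881 at 0.5 nM final, CellTiter-Fluor fluorescence was recorded.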

Assay [2] can be described thus: qHTS assay to identify small molecule HDAC inhibitors (AID 1259364). Further: potency means the concentration at half of the fitted maximal effect.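 Further: wild-type HCT-116 cells with endogenous class I/II HDAC activity; nearly all actives have a fitted effect of over 45% in size.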 A digest of the protocol:
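Read-out: luminescence of HDAC-Glo I/II reagent, 30 min RT, reflecting class I/II deacetylase activity in whole HCT-116 cells pre-exposed 2 h to DMSO-dissolved compounds.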

Assay [3] can be described thus: qHTS assay to identify small molecule HDAC inhibitors - cell viability counter screen (AID 1259365). Further: series mostly up to about 92 µM; nearly all actives have a fitted effect of over 50% in size. In outline: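 HCT-116 wild-type, overnight attachment; 2hr drug exposure, 37C; CellTiter-Glo luminescent ATP readout after 30min RT.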
Assay [4] in a line: qHTS assay to identify small molecule agonists of the sonic hedgehog signaling (Shh) pathway - cell viability counter screen (AID 1259366). Further: nearly all actives have a fitted effect of over 50% in size. Further: potency means the concentration at half of the fitted maximal effect. In outline: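 Compounds in DMSO were pin-transferred onto 3T3 Gli1-Luc cells that had settled 4hr; plates then stood 24hr at 37C and 5% CO2. One hour before the end, CellTiter-Fluor was added and fluorescence recorded.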
The nature of assay [5]: qHTS assay to identify small molecule antagonists of the sonic hedgehog signaling (Shh) pathway - cell viability counter screen (AID 1259367). Further: nearly all actives have a fitted effect of over 55% in size. Further: potency means the concentration at half of the fitted maximal effect. In outline:
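Cells: 3T3 Gli1-Luc, 2,000/well, 4 hr pre-incubation. Compounds in DMSO, then conditioned medium. Incubation 24 hr, 37C, 5% CO2. CellTiter-Fluor at 23 hr, 1 hr, fluorescence.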

Assay [6] is described as follows: qHTS assay to identify small molecule agonists of the sonic hedgehog signaling (Shh) pathway (AID 1259368; calls by dose curve; further: nearly all actives have a fitted effect of over 15% in size; further: potency means the concentration at half of the fitted maximal effect). A digest of the protocol: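 A Gli1 transcriptional response element controlled firefly luciferase in 3T3Gli1-Luc cells. Compounds and a positive control were added 4 hr after plating, and cells were incubated a further 24 hr at 37 C before luminescence detection.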

Assay [7] in a line: qHTS assay to identify small molecule antagonists of the sonic hedgehog signaling (Shh) pathway (AID 1259369; calls by dose curve; further: nearly all actives have a fitted effect of over 45% in size; further: potency means the concentration at half of the fitted maximal effect). In outline:
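For antagonist detection, the reporter line received test compounds together with conditioned medium, incubated 24hr at 37 C, 5% CO2, then luminescence was recorded following 30min room-temperature luciferase reagent incubation.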

Assay [8] can be described thus: qHTS assay to identify small molecule phospholipidosis (PLD) inducers (AID 1259344; active means well fitted curve in the direction sought with a large enough effect; an effect the other way counts as inactive or inconclusive). A digest of the protocol: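 Phospholipidosis is scored by imaging LipidTOX-stained pits in HepG2 cells exposed to compound for 24 h at 37 C; pit counts and integrated intensities per well and per cell serve as outputs.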

“And” between values parts separate entries of the source, which are not always exact repeats. Identical values can stand only once. Records with an inconclusive call do not appear. Where a structure was tested more than once in an assay, its records may differ in their call. The source made the active and inactive calls. Unless noted, the call rests on the fitted dose curve; in most records, active means well fitted curve in the direction sought with a large enough effect in the repeat runs; inconclusive means weak or mixed curves; inactive means no such curve, though single readings can be large; an effect the other way counts as inactive or inconclusive.

For the compound `O=C1O[C@H]([C@H](O)CO)C(O)=C1O`, the Potency result in assay [1], in assay [2], in assay [3], in assay [4], in assay [5] and in assay [6] was “inactive” in each case. The Potency entry in assay [7] was “inactive”.
Regarding `CC/C(C)=N/O`, the Potency entry in assay [1], in assay [2], in assay [3], in assay [4], in assay [5] and in assay [6] was “inactive” in each case. In assay [7], the Potency entry was “inactive”.
`COC(=O)OC`: the Potency entry in assay [1], in assay [2], in assay [3], in assay [4], in assay [5] and in assay [6] was “inactive” in each case. Further, in assay [7], the Potency entry is “inactive”.
As to `CC(COCC(C)OC(=O)c1ccccc1)OC(=O)c1ccccc1` (stereo not given), the Potency entry in assay [1], in assay [2], in assay [4], in assay [5], in assay [6] and in assay [7] was “inactive” each time.
Take `OCCOCCOCCOCCOCCO`: the Potency entry in assay [1], in assay [2], in assay [3], in assay [4], in assay [5] and in assay [6] was “inactive” in each case. The Potency entry in assay [7] is “inactive”.
Regarding `CCCCCNCCCCC`, the Potency result in assay [1], in assay [2], in assay [3], in assay [4], in assay [5] and in assay [6] was “inactive” throughout. In assay [7], the Potency entry is “inactive”.
Regarding `NC1CCCCC1N` (stereo not given), the Potency entry in assay [1], in assay [2], in assay [4], in assay [5], in assay [6] and in assay [7] was “inactive” throughout.
Take `CC[N+](CC)(CC(=O)Nc1c(C)cccc1C)Cc1ccccc1`: the Potency entry in assay [1], in assay [2], in assay [3], in assay [4], in assay [5] and in assay [6] was “inactive” each time. Besides, the Potency result in assay [7] was “inactive”. Moreover, the result in assay [8] was inactive.
Consider `OCc1ccc(Cl)cc1Cl`, for which the Potency entry in assay [1], in assay [2], in assay [4], in assay [5], in assay [6] and in assay [7] was “inactive” each time. The result in assay [8] was inactive.
Regarding `CC(C)(C)NC[C@H](O)COc1nsnc1N1CCOCC1`, the Potency entry in assay [1], in assay [2], in assay [4], in assay [5], in assay [6] and in assay [7] was “inactive” in each case. The compound was classed as inactive in assay [8].
Regarding `C=C(C)CC(C)(C)C`, the Potency result in assay [1], in assay [2], in assay [3], in assay [4], in assay [5] and in assay [6] was “inactive” each time. The Potency entry in assay [7] was “inactive”.
Regarding `Cc1cccc(C)c1[N+](=O)[O-]`, the Potency result in assay [1], in assay [2], in assay [4] and in assay [6] was “inactive” each time. In addition, the Potency result in assay [5] is “inactive and 48.6 µM (active)”; in assay [7], “inactive and 24.3 µM (active)”.
Consider `O=C(NCC1CCCCN1)c1cc(OCC(F)(F)F)ccc1OCC(F)(F)F` (stereo not given), for which the Potency entry in assay [1], in assay [2], in assay [4], in assay [5] and in assay [6] was “inactive” each time. For the same compound, the result in assay [8] was inactive. In addition, the Potency in assay [7] is 19 µM (active) and inactive.
As for `NC(=O)c1ncn([C@@H]2O[C@H](CO)[C@@H](O)[C@H]2O)n1`, the Potency result in assay [1], in assay [2], in assay [3], in assay [4], in assay [5] and in assay [6] was “inactive” each time. For the same compound, the Potency result in assay [7] is “inactive”. The result in assay [8] was inactive.
In the case of `Brc1ccc(Oc2ccc(Br)cc2)cc1`, the Potency entry in assay [1], in assay [2], in assay [3], in assay [4], in assay [5] and in assay [6] was “inactive” throughout. For the same compound, the Potency entry in assay [7] is “inactive”.
Turning to `CC(=O)OC[C@H]1O[C@@](COC(C)=O)(O[C@H]2O[C@H](COC(C)=O)[C@@H](OC(C)=O)[C@H](OC(C)=O)[C@H]2OC(C)=O)[C@@H](OC(C)=O)[C@@H]1OC(C)=O`, the Potency result in assay [1], in assay [2], in assay [4], in assay [5], in assay [6] and in assay [7] was “inactive” throughout. Besides, in assay [8], the outcome was inactive.
With `CC1(C)[C@@H](O[C@H]2O[C@H](C(=O)O)[C@@H](O)[C@H](O)[C@H]2O[C@@H]2O[C@H](C(=O)O)[C@@H](O)[C@H](O)[C@H]2O)CC[C@]2(C)[C@H]3C(=O)C=C4[C@@H]5C[C@@](C)(C(=O)O)CC[C@]5(C)CC[C@@]4(C)[C@]3(C)CC[C@@H]12`, the Potency result in assay [1], in assay [2], in assay [4], in assay [5], in assay [6] and in assay [7] was “inactive” each time. In addition, the call in assay [8] was inactive.
On to `Cc1cc(CC(=O)O)n(C)c1C(=O)c1ccc(Cl)cc1`, for which the Potency result in assay [1], in assay [2], in assay [4], in assay [5], in assay [6] and in assay [7] was “inactive” in each case. In addition, the compound was called inactive in assay [8].
In the case of `CCCCCC(C)=O`, the Potency result in assay [1], in assay [2], in assay [3], in assay [4] and in assay [6] was “inactive” each time. Further, the Potency entry is “inactive and 54.5 µM (active)” in assay [5]; “inactive and 27.3 µM (active)” in assay [7].
For the compound `Cc1ncc(CO)c(CO)c1O`, the Potency entry in assay [1], in assay [2], in assay [4], in assay [5], in assay [6] and in assay [7] was “inactive” each time. For the same compound, the call in assay [8] was inactive.
As to `CS(=O)(=O)c1ccc(Cl)cc1`, the Potency entry in assay [1], in assay [2], in assay [3], in assay [4], in assay [5] and in assay [6] was “inactive” throughout. For the same compound, the Potency entry in assay [7] is “inactive”.
For `O=C1OC(=O)c2c(Cl)c(Cl)c(Cl)c(Cl)c21`, the Potency entry in assay [1], in assay [2], in assay [3], in assay [4], in assay [5] and in assay [6] was “inactive” in each case. Further, the Potency result in assay [7] was “inactive”.
With `COc1ccccc1[N+](=O)[O-]`, the Potency result in assay [1], in assay [2], in assay [3], in assay [4], in assay [5] and in assay [6] was “inactive” in each case. Also, the Potency result in assay [7] was “inactive”.
In the case of `CC(=O)OCc1ccc2c(c1)OCO2`, the Potency result in assay [1], in assay [2], in assay [3], in assay [4], in assay [5] and in assay [6] was “inactive” throughout. The Potency entry in assay [7] is “inactive”.
For the compound `CCOC(=O)CC(=O)OCC`, the Potency result in assay [1], in assay [2], in assay [4], in assay [5], in assay [6] and in assay [7] was “inactive” throughout.
For the compound `C=C1C[C@]23C[C@@]1(O)CC[C@H]2[C@@]12C=C[C@H](O)[C@@](C)(C(=O)O1)[C@H]2[C@@H]3C(=O)O`, the Potency entry in assay [1], in assay [2], in assay [3], in assay [4], in assay [5] and in assay [6] was “inactive” throughout. Further, in assay [7], the Potency entry is “inactive”.
Consider `NCCNCCNCCN`, for which the Potency result in assay [1], in assay [2], in assay [4], in assay [5], in assay [6] and in assay [7] was “inactive” each time. In addition, the compound was called inactive in assay [8].
`c1cnc2c(c1)ccc1cccnc12`: the Potency result in assay [1], in assay [3] and in assay [7] was “inactive” each time. In addition, the Potency in assay [2] is 19.5 µM (active) and 24.3 µM (active) and 27.3 µM (active); in assay [4] it was 24.6 µM (active); in assay [5], 13.8 µM (active) and 68.6 µM (active) and 43.3 µM (active); in assay [6] it was 3.09 µM (active) and 24.3 µM (active) and 21.7 µM (active).
As to `CCN(CC)CCNC(=O)c1ccc(N)cc1`, the Potency result in assay [1], in assay [2], in assay [4], in assay [5], in assay [6] and in assay [7] was “inactive” in each case. Further, in assay [8], the compound was classed as inactive.
For the compound `COC(=O)/C=C\C(=O)OC`, the Potency entry in assay [1], in assay [2], in assay [3], in assay [4], in assay [5] and in assay [6] was “inactive” throughout. For the same compound, the Potency entry in assay [7] is “inactive”.
With `CC1=CC(=O)CC(C)(C)C1`, the Potency entry in assay [1], in assay [2], in assay [3], in assay [4], in assay [5] and in assay [6] was “inactive” in each case. In addition, the Potency entry in assay [7] was “inactive”.
